CYP2C9 activ: CYP2C9 (human) activation; 1.4% of 96,000 active; activation factor at 5 µM; recombinant CYP2C9, luciferin-H conversion, luminescence; stronger effect = higher value; factor 1 = untreated enzyme, 0 = blocked; P11712;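 active = activation factor of 2 or more for CYP2C9 at a 5 µM dose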;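 note: 0 = sulfaphenazole-blocked wells and 1 = vehicle-only wells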
CYP2C9 inhib: blocks human cytochrome P450 2C9. CYP2C9 Supersomes, luciferin-H conversion, luminescence. inhibition, % at 5 µM. 20% of 96,000 active;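 active = blocking of liver enzyme CYP2C9 beyond about 50% at 5 µM, limit read from the data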
CYP2C19 act: increases human CYP2C19 enzyme activity | activation factor at 5 µM | AID 1025 | recombinant CYP2C19, luciferin-H EGE luminescence; stronger effect = higher value; 0 = fully inhibited enzyme, 1 = untreated enzyme | 96,000 tested, under 10 active | P33261;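 active = activation factor of at least 2 at 5 µM in the primary screen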;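 note: 0 = wells with 2.5 mM tranylcypromine and 1 = vehicle-only wells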
Target sequence (P33261 whole entry, looked up): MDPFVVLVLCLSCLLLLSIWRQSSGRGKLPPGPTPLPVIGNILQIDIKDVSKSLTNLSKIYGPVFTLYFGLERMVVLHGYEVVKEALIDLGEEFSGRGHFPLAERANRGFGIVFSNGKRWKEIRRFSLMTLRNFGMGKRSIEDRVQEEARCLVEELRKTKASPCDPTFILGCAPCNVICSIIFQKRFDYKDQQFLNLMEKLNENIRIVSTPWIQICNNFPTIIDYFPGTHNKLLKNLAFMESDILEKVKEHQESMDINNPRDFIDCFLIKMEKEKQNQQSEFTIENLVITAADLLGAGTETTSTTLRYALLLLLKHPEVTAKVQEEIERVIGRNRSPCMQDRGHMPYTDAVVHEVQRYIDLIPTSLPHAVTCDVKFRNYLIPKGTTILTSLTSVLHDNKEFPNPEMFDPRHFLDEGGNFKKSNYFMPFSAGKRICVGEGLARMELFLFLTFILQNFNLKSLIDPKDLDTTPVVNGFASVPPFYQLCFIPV
CYP2C19 inh: inhibitors of human CYP2C19; CYP2C19 Supersomes, luciferin-H EGE luminescence, 30 min; inhibition, % at 5 µM; 21% of 96,000 active;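 active = CYP2C19 inhibition above a set limit at 5 µM in the primary screen, cut at about 50% in these data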;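 note: plate controls were negative control wells for no effect and 2.5 mM tranylcypromine positive control for full effect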
Starred values were filed as active, the others as inactive. Most compounds without a hit are left out; they make up all but 31% or so of the library.

SMILES	CYP2C9 activ	CYP2C9 inhib	CYP2C19 act	CYP2C19 inh
COc1ccc(CCNS(=O)(=O)c2ccc3c(c2)n(C)c(=O)c(=O)n3C)cc1OC	1.1	-8.3	1	2.7
O=C(Cc1nc2ccccc2[nH]1)NCc1ccco1	0.9	7.7	0.8	18.1
Cc1cc(S(=O)(=O)NCCN(C)C)c(C)s1	0.9	5.9	1	-1.5
CC(=O)Nc1ccc(S(=O)(=O)Nc2nc3ccccc3nc2Sc2nncn2C)cc1	0.6	44.1	1.2	-21.7
COc1cccc(NC(=O)[C@@H]2CCCN2C(=O)C2CCN(S(=O)(=O)c3ccc(C)cc3)CC2)c1	0.8	24.9	0.9	7.8
O=C1Oc2ccccc2C2(O)C3CCCCCC3C12 (stereo not drawn)	0.8	19.6	0.1	95.0*
CC(C)OC(=O)c1cc(C(=O)c2cc(F)ccc2O)coc1=N	0.3	73.1*	0.1	85.3*
CCOC(=O)C(=CNc1cc(C)ccc1C)C(=O)OCC	0.8	18.6	1	2.1
COc1ccc(S(=O)(=O)Nc2nnc(C(C)C)s2)cc1	0.7	34.7	1.1	-14.9
COc1ccc(Br)cc1CNCCSc1nnnn1C	0.5	54.6*	0	100.2*
CC(C)(C)c1[nH]nc2c1C(Cc1ccccc1)C(C#N)=C(N)O2 (stereo not drawn)	0.4	58.6*	0.3	72.9*
CCc1c(C)nc2cc(-c3ccc(OC)c(OC)c3)nn2c1NCC1CC1	0.6	44.5	0.7	27.7
N#C/C(=C\c1cn[nH]c1-c1ccc(Cl)cc1)C(=O)NCc1ccccc1	0.1	87.5*	0.1	88.1*
Cc1noc2ncnc(Sc3ccc(Cl)cc3)c12	0.9	9.7	0.2	79.2*
COc1ccc(/C=N/Nc2snc(SC)c2C#N)cc1OC	0.4	60.9*	0.4	62.1*
COc1cc(C(=O)Nc2nnc(CC(=O)N3CCOCC3)s2)cc(OC)c1OC	0.8	18.8	1.1	-6.2
CCN(CC)S(=O)(=O)c1ccc(N2CCCC2)c(C(=O)OCC(=O)/C(C#N)=C(\C)N)c1	0.2	81.7*	0.2	80.2*
COCCN1CN(S(=O)(=O)c2ccccc2)c2nc3ccccc3nc21	0.4	63.3*	0.2	83.3*
O=C(NCCCNCCCNC(=O)c1ccccn1)c1ccccn1	1	-1.6	0.9	6.2
COC(=O)[C@@H](NC(=O)NCc1ccccc1Cl)C(C)C	1	2.2	0.6	45.0
Cc1nn(C)c(Oc2ccccc2)c1CCNS(=O)(=O)c1ccccc1	0.5	46.5	0.1	91.9*
CCC1CCCCN1C(=O)CSc1nnc(CNC(=O)c2cc(OC)c(OC)c(OC)c2)o1 (stereo not drawn)	0.7	30.5	0.9	6.5
CCc1ccc(CNCCSc2nnnn2C)cc1	0.9	6.6	0.3	70.2*
CCCCOc1ccc(C(=O)Nn2cnnc2)cc1	0.1	92.8*	0.1	92.7*
O=C(OCC1OC(n2cnc3c(N(C(=O)c4ccccc4)C(=O)c4ccccc4)ncnc32)C(O)C1F)c1ccccc1 (stereo not drawn)	0.1	94.0*	0.2	79.7*
SMILES	CYP2C9 activ	CYP2C9 inhib	CYP2C19 act	CYP2C19 inh
O=S(=O)(NCc1cc(-c2ccccc2Cl)no1)c1ccccc1	2.4*	-139.8	0.1	91.6*
C/C(=N/NS(=O)(=O)c1ccc(F)cc1)c1ccc(NC(=O)c2ccc(C)o2)cc1	0.1	94.9*	0.5	45.4
Cc1nc(CS(=O)(=O)c2ccc(Cl)cc2)cc(Sc2ccccc2Cl)n1	0.3	67.0*	0.5	52.5*
N#CCCCN1C(=O)C(O)(CC(=O)c2ccc3c(c2)OCCO3)c2ccccc21 (stereo not drawn)	0.7	32.9	0.8	20.3
CN(C(=O)CSc1nnc(-c2ccco2)o1)C1CCCCC1	1.1	-9.2	1	1.8
COc1ccc2c(c1)CCc1c(C(=O)N3CCOCC3)noc1-2	1.1	-8.7	0.8	20.1
O=C1NC(c2ccccc2)(C(F)(F)F)SC2=NCCCN12 (stereo not drawn)	0.8	20.8	0.3	68.4*
Cc1c(C(=O)N2CCOCC2)sc2nc(-c3ccccc3)cn12	1	2.8	0.9	9.7
O=C(NCc1ccco1)c1cccc(Nc2nc3ccc(Br)cc3[nH]2)c1	0.1	90.7*	0.7	34.4
Cc1c(C(=O)N2CCC(C)CC2)sc2ncnc(N3CCN(c4ccccc4)CC3)c12	0.1	94.8*	0.3	65.9*
Cc1ccc(-c2cc(C(F)F)n3ncc(C(=O)N4CCN5CCCC5C4)c3n2)cc1 (stereo not drawn)	0.6	37.4	1.1	-7.2
N#CCCS(=O)(=O)c1nnnn1-c1ccccc1	1.1	-8.8	1	-1.7
CCc1cc(OCCN2C(=O)NC(C)(C)C2=O)ccc1Cl	0.6	42.1	0.3	74.3*
O=C(O)CCC(=O)N1CCN(c2ccccn2)CC1	1	-0.8	1	0.9
COC(=O)c1ccc2c(c1)N(C)C(=O)CS2	0.9	5.8	0.9	10.8
C/C(CCc1ccc2c(c1)OCO2)=N\N=C1\NC(=O)CC(C(=O)Nc2ccc(Cl)cc2)S1 (stereo not drawn)	0.2	75.4*	0.7	29.9
O=C1CCC(=O)N1CN(C(=O)c1ccco1)c1ccccc1	1	1.1	1	2.0
Cc1cc2c(cc1C)CSC(c1c(O)ccc3ccccc13)SC2	0	98.8*	0.2	80.8*
Clc1ccc2nc(CN3CCCCC3)cn2c1	0.8	21.2	0.9	8.7
CC1CC(N(C(=O)c2ccco2)c2ccccc2)c2ccccc2N1C(=O)c1ccco1 (stereo not drawn)	0.1	87.8*	0.1	91.1*
CN(C)S(=O)(=O)CC12CCC(CC1=O)C2(C)C (stereo not drawn)	1.1	-7.7	0.8	23.1
CC(C)C(NC(=O)COc1ccccc1)C(=O)O (stereo not drawn)	1.1	-13.2	1.1	-6.7
Cc1ccc(-n2c(Cc3cccs3)nnc2SCC(N)=O)cc1	1	-0.7	0.4	55.9*
COc1ccc(CNC(=O)CCCn2c(SCC#N)nc3cc4c(cc3c2=O)OCO4)cc1	0.2	79.6*	0.5	54.4*
COC(=O)c1c(C)[nH]c(C(=O)CSc2ccc(Cl)cc2)c1C	0.3	67.9*	0.7	26.7
SMILES	CYP2C9 activ	CYP2C9 inhib	CYP2C19 act	CYP2C19 inh
COc1ccccc1C(=O)NCC(c1cccnc1)N(C)C (stereo not drawn)	0.5	50.3*	0.7	34.6
CC(=O)Nc1ccc(OCC(=O)c2cc(C)ccc2C)cc1	1.2	-15.1	0.7	33.4
O=C(Nc1nnc(C2CC2)s1)c1ccncc1	0.4	55.8*	0.8	15.7
CCOC(=O)C1CCCN(CC(=O)NC2CC2)C1 (stereo not drawn)	1	-4.3	1	-1.4
O=C(CSCC(=O)N1CCCCC1)Nc1nc(-c2ccc(Cl)s2)cs1	0.5	46.6	0.4	57.9*
C/C(=N\NS(=O)(=O)c1ccc(C)cc1)c1ccc(Br)s1	0.3	70.7*	0.4	57.7*
O=S(=O)(NCc1ccccc1)c1cccc2cccnc12	0.2	77.8*	0.2	78.9*
CCOC(=O)c1cc(S(=O)(=O)NC2CCN(C(=O)OCC)CC2)cn1C	0.4	56.8*	0.7	31.4
O=C(Nc1ccccc1C(F)(F)F)C1CC(=O)N(c2ccccc2F)C1 (stereo not drawn)	0.9	12.7	0.8	15.8
COc1cccc(C2CC(C(F)(F)F)n3ncc(C(=O)NCc4ccco4)c3N2)c1 (stereo not drawn)	0.2	82.6*	0.3	66.9*
O=C(NC1CCCCCCC1)c1ccc2c(c1)N(Cc1ccc(F)cc1)C(=O)CS2=O (stereo not drawn)	0.9	5.0	1.1	-11.5
Cc1ccc(C(=O)Nc2ncc3c(Cl)cccc3n2)cc1	0.7	26.2	0.7	34.2
